From PubChem BioAssay (NCI)
The panel holds about 79,000 compounds, 15% with a hit somewhere; the sample as a whole holds those more often. No stated cut-off is given here; in the data, active means growth inhibition above about 70%; inactive means the rest.

Experiments:
[1] = NCI Yeast Anticancer Drug Screen. Data for the rad50 strain (AID 155);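 further: 0% = growth of vehicle-only cultures of the same strain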; conditions: S. cerevisiae rad50 strain growth inhibition; at 50.0 µM; stronger effect = higher value
Method in brief: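 Vehicle-treated cultures provide the reference for the growth inhibition reported for compound-exposed, repair-deficient yeast.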

[2] = NCI Yeast Anticancer Drug Screen. Data for the mec2-1 strain (AID 157); conditions: S. cerevisiae mec2-1 strain, at 50.0 µM, stronger effect = higher value
Method in brief: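 Yeast mec2-1 mutant treated with compound. Readout: growth inhibition vs vehicle controls.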

[3] = NCI Yeast Anticancer Drug Screen. Data for the sgs1 mgt1 strain (AID 161);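 further: 0% = growth of cultures given vehicle only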; conditions: S. cerevisiae sgs1 mgt1 strain, at 50.0 µM, stronger effect = higher value
Method in brief: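 Mutant yeast exposed to compound; growth scored against vehicle-only wells.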

[4] = NCI Yeast Anticancer Drug Screen. Data for the cln2 rad14 strain (AID 165);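 further: 0% = growth equal to vehicle treated cultures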; conditions: S. cerevisiae cln2 rad14 strain, at 50.0 µM, stronger effect = higher value
Method in brief: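 cln2 rad14 yeast strain; compound exposure; growth inhibition read vs vehicle controls.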

[5] = NCI Yeast Anticancer Drug Screen. Data for the bub3 strain (AID 167); conditions: S. cerevisiae bub3 mutant strain, at 50.0 µM, stronger effect = higher value
Method in brief: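 Mutant yeast screening strain plus compound; vehicle-treated cultures serve as the 0% inhibition reference.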

[6] = NCI Yeast Anticancer Drug Screen. Data for the mlh1 rad18 strain (AID 175); conditions: S. cerevisiae mlh1 rad18 strain growth inhibition; at 50.0 µM; stronger effect = higher value
Method in brief: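 Yeast w/ defined DNA-repair lesions; compound exposure; growth vs vehicle controls → % inhibition.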

Measured: growth inhibition

CCOC(=O)c1cc(C)nc2c1c(=O)n(-c1ccccc1)c(=O)n2CCCCN1CCN(c2ccccc2)CC1
inactive: [1] -1.7% | [2] -13.2% | [3] 4.8% | [4] 3.25% | [5] -21.8% | [6] -29.1%

O=C1CN(N2CCOCC2)CC(=O)N2CCCCN12
inactive: [1] 20.9% | [2] 1.25% | [3] 13.9% | [4] 19.9% | [5] 10.4% | [6] 6.25%

CC(=O)OCC1OC(n2cnc3c(N)ncnc32)C2OC(C)(C)OC12 (stereo not given)
inactive: [1] 11.4% | [2] -30.2% | [3] -19.1% | [4] 1.45% | [5] -1.9% | [6] -12.8%

CCOC(=O)C1C2CC3C(CC21C)C3(C)C (stereo not given)
inactive: [1] -6.1% | [2] -6.65% | [3] -12.9% | [4] -2.5% | [5] -20.6% | [6] 1%

c1ccc2c(c1)CCCC(N1CCOCC1)C2 (stereo not given)
inactive: [1] 2.3% | [2] 2.7% | [3] 16.9% | [4] 11.1% | [5] -24.3% | [6] 15.9%

COc1cc(C(C)C)c(Oc2c(C)c(OC)cc(C(C)C)c2O)cc1C (tested in a mixture with another compound)
inactive: [1] -7.5% | [2] -21.4% | [3] -9.6% | [4] -11.1% | [5] 7.9% | [6] 7.4%

O=[N+]([O-])c1ccc(-c2csc(NCC3CCCO3)n2)cc1 (stereo not given)
inactive: [1] 24.3% | [2] -10.6% | [3] 49.9% | [4] 21.1% | [5] 21.6% | [6] 17.9%

CC1C=CCCC1COC(=O)C(=O)OCC1CC=CCC1C (stereo not given)
inactive: [1] 32.7% | [2] 0.15% | [3] 28.1% | [4] 9.25% | [5] 31.9% | [6] 19.9%

CCCCCCCC/C=C\CCCCCCCCOC(=O)CC(O)C(=O)OCCCCCCCC/C=C\CCCCCCCC (stereo not given)
inactive: [1] -22.6% | [2] -4.05% | [3] -7.5% | [4] -22.9% | [5] -9.8% | [6] -17.2%

CCCCc1c(O)c2c(=O)n(C)c(=O)n3c4ccccc4n(c1=O)c23
inactive: [1] -1.55% | [2] -9.7% | [3] -1% | [4] -22.1% | [5] -0.3% | [6] 10.8%

O=C(Cn1c(=O)oc2ccc(C(=O)c3ccc(F)cc3)cc21)c1ccc([N+](=O)[O-])cc1
inactive: [1] -13.8% | [2] -36% | [3] -15.6% | [4] -24.6% | [5] -21.6% | [6] -14.8%

CCCCCCCCCCCCCCCCS(=O)(=O)N/N=C(/c1ccc(Cl)cc1)N1CCCCC1
inactive: [1] -18.2% | [2] -32.1% | [3] 3.25% | [4] 21.2% | [5] -10.2% | [6] -4.85%

O=C(O)c1[nH]c(=O)[nH]c(=O)c1C(=O)O
inactive: [1] -20.6% | [2] 0.55% | [3] -15.1% | [4] 18.8% | [5] -17.6% | [6] -15%

CC[N+](C)(CC)CCN1C(=O)CC[C@@]2(C)C1=CC[C@@H]1[C@@H]2CC[C@@]2(C)[C@H]1CC[C@]2(C)O
inactive: [1] 6.65% | [2] 8.8% | [3] 6.45% | [4] 29.5% | [5] 9.7% | [6] 12.1%

N#Cc1c(-c2cccn(-c3ccccc3)c2=O)cc(-c2ccccc2)[nH]c1=O
inactive: [1] 1.55% | [2] -5.65% | [3] -5.7% | [4] -19.1% | [5] 0.9% | [6] 9.1%

COc1cc2nc(C)oc(=O)c2cc1OC
inactive: [1] 19.1% | [2] -16.8% | [3] 10.9% | [4] -28.4% | [5] -12.3% | [6] 0.85%

C=C(C)COc1ccc(/C=C/C(=O)OCC)cc1
inactive: [1] 9.8% | [2] -4% | [3] 4.5% | [4] 1.2% | [5] -6.25% | [6] -12.4%

CC1(C)c2ccccc2C(=O)C12CCC(=O)CC2
inactive: [1] 9.2% | [2] -3.4% | [3] 18.8% | [4] 26.4% | [5] 18.9% | [6] 17.5%

Cc1ncc([N+](=O)[O-])n1CCNCCCn1ccnc1[N+](=O)[O-]
inactive: [1] -9.9% | [2] -7.25% | [3] -17.4% | [4] -9.3% | [5] -9.7% | [6] -44%

CCOC(=O)/C=C(\CC(=O)OCC)Nc1ccc(OC)cc1
inactive: [1] 6.8% | [2] -21.1% | [3] 4.1% | [4] -13.2% | [5] -2.3% | [6] -15.9%

CCOC(=O)CC/C(=N/Nc1ccc(Cl)cc1[N+](=O)[O-])C(=O)OCC
inactive: [1] 11.7% | [2] -39.9% | [3] -31.9% | [4] -7.6% | [5] -24.6% | [6] -0.4%

COc1c(Cl)cc([N+](=O)[O-])cc1Cl
inactive: [1] -3.5% | [2] 0.15% | [3] 3.1% | [4] -34.7% | [5] -18.5% | [6] -12.4%

CC1CCC2OC23C(=O)C2OC2C(C(C)(C)O)C13C (stereo not given)
inactive: [1] -3.25% | [2] -2.35% | [3] -10.7% | [4] 2.5% | [5] 5.65% | [6] 12.8%

COc1ccc2c(c1)CC[C@@H]1[C@@H]2CC[C@]2(C)[C@H](S)CC[C@@H]12
inactive: [1] -3.45% | [2] -15.7% | [3] 21.4% | [4] -41% | [5] 18.1% | [6] -7.3%

CCN(CC)CCC(=O)c1cnc(-c2ccccc2)nc1C
inactive: [1] 7.35% | [2] 35.1% | [3] 38.7% | [4] 2.5% | [5] 17.5% | [6] 20.1%

CN(C)S(=O)(=O)c1ccc(Nc2ccc(O)c3c2C(=O)c2c([N+](=O)[O-])ccc(O)c2C3=O)cc1
inactive: [1] 54.9% | [2] 13.4% | [3] -31.9% | [4] -8.3% | [5] -27.8% | [6] 26.1%

COc1ccc2c(c1)C(=O)C1CC(=O)CCC21 (stereo not given)
inactive: [1] -6.45% | [2] -10.4% | [3] -8.9% | [4] -21.8% | [5] -30.6% | [6] -8.9%

O=C1CCC([N+](=O)[O-])C(c2ccccc2Cl)N1 (stereo not given)
inactive: [1] 10.7% | [2] -15.9% | [3] 20.1% | [4] -0.9% | [5] 29.7% | [6] 20.5%

N=C(N)n1ncc2c1CCC/C2=N/N=C(N)N
inactive: [1] 17.5% | [2] 17.1% | [3] 13.5% | [4] 64.3% | [5] 29.9% | [6] 3.9%

COC(=O)C1CN(c2ccccc2)CCC1=O (stereo not given)
inactive: [1] -28.9% | [2] -31.8% | [3] -0.55% | [4] -35.7% | [5] -10.3% | [6] -12.7%

O=c1c2ccccc2[nH]c2ccc(O)cc12
inactive: [1] 1.45% | [2] -7.95% | [3] 4.8% | [4] -3.25% | [5] 3.2% | [6] 16.4%

O=C1C(O)=C(Cl)C(=O)C(O)=C1Cl.[Zn+2]
inactive: [1] -40.5% | [2] -25.8% | [3] -10.2% | [4] -9.1% | [5] -16.9% | [6] -26.8%

CC(C)(C=O)OC(=O)c1cc([N+](=O)[O-])cc([N+](=O)[O-])c1
inactive: [1] 7.2% | [2] -14.2% | [3] 27.4% | [4] 29.8% | [5] -8% | [6] 1.6%

O=C(O)c1c2ccccc2nc2ccccc12
inactive: [1] -17.6% | [2] -17.9% | [3] -17.9% | [4] -34.5% | [5] 15.2% | [6] 57%

O=c1/c(=C2\Cc3cccc4cccc2c34)c2cccc3cccc1c32
inactive: [1] -9.7% | [2] -10.8% | [3] 10.1% | [4] -1.45% | [5] 18.7% | [6] -15.2%

Nc1cc(Cl)c(F)cc1Cl
inactive: [1] -13.3% | [2] 0.25% | [3] -3.6% | [4] -28.8% | [5] 1.15% | [6] -14.2%

CCCC(C)c1ccc(C(=O)O)cc1 (stereo not given)
inactive: [1] 10.2% | [2] -10.7% | [3] 4.45% | [4] 11.2% | [5] -18.1% | [6] 20.9%

COC(=O)C(Br)C(Br)c1ccc(OC)c(OC)c1 (stereo not given)
inactive: [1] -5.15% | [2] -9.8% | [3] 13.3% | [4] -30.6% | [5] 22.9% | [6] 16.2%

CC(C)(C)c1ccc(-c2cc3nc(-c4ccccc4)cc(=O)n3[nH]2)cc1
inactive: [1] -8.05% | [2] -30.3% | [3] 10.5% | [4] 5.9% | [5] 10.8% | [6] -0.55%

CC(C)(C)OC(=O)NC(CSSCC(NC(=O)OC(C)(C)C)C(=O)O)C(=O)O (stereo not given)
inactive: [1] -7.05% | [2] -10.2% | [3] -10.7% | [4] -3.45% | [5] -5.7% | [6] -6.4%
